# Reference: PubChem BioAssay (Tox21)
# Inconclusive results are not listed. Unmarked numbers belong to inactive results. The source made the active and inactive calls. Calls come from the whole dose curve.
# Assay: qHTS assay to identify small molecule agonists of the hypoxia (HIF-1) signaling pathway - cell viability counter screen (AID 1224844); note: nearly all actives have a fitted effect of over 50% in size
# Settings: HRE-bla ME-180 viability, CellTiter-Glo luminescence, 17 h; series mostly up to 76.8 µM; activity change, negative = cytotoxicity: at the top concentration
# From the text: National Center for Advancing Translational Sciences [NCATS]
# NIH Chemical Genomics Center [NCGC]
# U.S. Environmental Protection Agency [EPA]
# National Institutes of Environmental Health Sciences [NIEHS]
# National Toxicology Program [NTP]
# U.S. Food and Drug Administration [FDA]
# Hypoxia-inducible factor-1 (HIF-1) is the major hypoxia-regulated transcription factor that controls cellular responses to low oxygen concentration. HIF-1 is composed of two subunits: hypoxia responsive HIF-1-alpha and constitutively expressed HIF-1-beta, which is also known as aryl hydrocarbon receptor nuclear translocator. During hypoxic conditions, HIF-1-alpha heterodimerizes with HIF-1-beta and translocates into the nucleus where the HIF-1 complex binds to the hypoxia-response element (HRE) and activates expression of target genes such as VEGF (vascular endothelial growth factor). The HIF-1 pathway is essential to normal growth and development, and is involved in the pathophysiology of cancer, inflammation, and ischemia.
# Using a beta-lactamase reporter-gene under control of the hypoxia response element, a cell-based assay [CellSensor(TM) HRE-bla ME-180 from Life Technologies, Carlsbad, CA] was used to measure hypoxia-induced signaling. Tox21 10K library compounds were measured for their ability to induce the reporter gene activity. The cytotoxicity of the Tox21 compound library against HRE-bla ME-180 cell line was tested in parallel by measuring cell viability using CellTiter-Glo assay (Promega, Madison, WI) in the same assay wells.
# Tox21 Assay Protocol Summary:
# HRE-bla ME-180 cells were dispensed at 2,000 cells per well in 6 uL of assay medium containing 0.5% dialyzed FBS into black wall/clear-bottom 1536-well plates using a Multidrop Combi (Thermo Scientific, Waltham, MA) dispenser. After the assay plates were incubated at 37C and 5% CO2 for 5 hrs, 23 nL of compounds dissolved in DMSO, positive controls or DMSO only was transferred to each well of the assay plate using a Pintool station (Kalypsys, San Diego, CA). The assay plates were incubated at 37C and 5% CO2 for 17 hrs. One uL of LiveBLAzerTM B/G FRET substrate (CCF4-AM) (Life Technologies) was added to each well using a Flying Reagent Dispenser (FRD, Aurora Discovery, San Diego, CA). After 2 hr incubation at room temperature, fluorescence intensity (405 nm excitation, 460 nm and 530 nm emissions) was measured using an Envision plate reader (PerkinElmer, Shelton, CT). For cytotoxicity, 4 ul/well of CellTiter-Glo reagent was added into the assay plates using an FRD. After 30 min incubation at room temperature, the luminescence intensity was measured using a ViewLux plate reader (PerkinElmer).
# % is set by controls: 0 for no effect and ±100 for the full control effect; potency is the fitted concentration of half-maximal effect.
SMILES,"activity change, negative = cytotoxicity",Potency
CC1(C)C(C=C(Cl)Cl)C1C(=O)OC(C#N)c1ccc(F)c(Oc2ccccc2)c1 (stereo not given),9.04%,–
O=[N+]([O-])c1ccc(Cl)c(Cl)c1Cl,5.55%,–
c1ccc2c(c1)cc1ccc3cccc4ccc2c1c34,-5.55%,–
CC#C[C@]1(O)CC[C@H]2[C@@H]3C[C@H](C)C4=CC(=O)CC[C@]4(C)[C@H]3CC[C@@]21C,-14.2% [at 35.3 µM],–
C=Cc1cccc(CCl)c1,-21.4% [at 200 µM],–
Nc1nc(N)nc(Cl)n1,3.6%,–
Cc1cccc(Cc2cnc[nH]2)c1C,6.88% [at 35.3 µM],–
CC(=O)[O][Pb]([c]1ccccc1)([c]1ccccc1)[c]1ccccc1,–,1.38 µM (active)
CN(C)CCc1c[nH]c2ccccc12,-18%,–
COC(=O)C(C)N(C(=O)c1ccco1)c1c(C)cccc1C (stereo not given),-1.41%,–
CC(=O)[O-].CC(=O)[O-].O.O.O.[Pb+2],18.8%,–
CCCC[N+]1(C)CCCC1 (tested in a mixture with another compound),11.1%,–
Clc1ccc(C(Cl)(Cl)Cl)cc1Cl,–,24 µM (active)
O=S1OCC2C(CO1)C1(Cl)C(Cl)=C(Cl)C2(Cl)C1(Cl)Cl (stereo not given),–,48.9 µM (active)
NC(=O)C(Cl)Cl,-6.23%,–
N#CSCc1ccccc1,-4.77%,–
FC(F)C(F)(F)OCC(Cn1cncn1)c1ccc(Cl)cc1Cl (stereo not given),-2.6%,–
Oc1ccc2[nH]cc(CCCCN3CC=C(c4ccccc4)CC3)c2c1,-0.805% [at 35.3 µM],–
CCCCC(CC)COC(=O)OOC(C)(C)C (stereo not given),0.143%,–
CCc1cccc(C)c1N(C(=O)CCl)[C@@H](C)COC,–,49 µM (active)

SMILES,"activity change, negative = cytotoxicity",Potency
CN1C(=O)[C@@H](NC(=O)c2cc3ccccc3[nH]2)N=C(c2ccccc2)c2ccccc21,-0.294% [at 35.3 µM],–
CCN(CC)CCN1C(=O)CN=C(c2ccccc2F)c2cc(Cl)ccc21,-0.301% [at 35.3 µM],–
CSC(C)(C)/C=N/O,1.41%,–
O=[N+]([O-])c1cccc2cccc([N+](=O)[O-])c12,1.13%,–
CCC[CH2][Sn]([CH2]CCC)([O]C(C)=O)[O]C(C)=O,–,0.986 µM (active)
[O-][Cl+3]([O-])([O-])O,2.6%,–
Cc1ccn2nc(S(=O)(=O)Nc3c(F)cccc3F)nc2n1,2.78%,–
CN1C2CCC(C)(C)C1CC(OC(=O)C(O)(c1cccs1)c1cccs1)C2 (stereo not given),1.77% [at 35.3 µM],–
BrCCCBr,-20%,–
Nc1cc(Cl)ccc1Cl,0.327%,–
CCOP(=S)(NC(C)C)Oc1ccccc1C(=O)OC(C)C (stereo not given),–,6.16 µM (active)
N#Cc1c2ccccc2cc2ccccc12,-20.5%,–
O=Cc1ccccc1,3.81%,–
COC(=O)/C=C(\C)OP(=O)(OC)OC,10.5%,–
CCCCn1cc[n+](C)c1 (tested in a mixture with another compound),-1.32%,–
CCCCCON=O,-6.34%,–
Cc1ccc(C)c2ccccc12,5.39%,–
COC(=O)c1cc(Oc2ccc(Cl)cc2Cl)ccc1[N+](=O)[O-],1.11%,–
COc1ccc2[nH]cc(CCN(C(C)C)C(C)C)c2c1,-21.2%,–
Cc1cc(C2CC2)nc(Nc2ccccc2)n1,7.98%,–
